Measured values taken from PubChem BioAssay (EPA / NIEHS).
Activity calls are given as the source filed them. The calls were made as follows: active = hit-call score of the fitted dose curve at least 0.9, where 1 is the maximum; inactive = score below 0.9.

Tests used:
[1] = target: Paired box protein Pax-6 (Homo sapiens) (UniProt P26367); assay: ATG_Pax6_CIS: Attagene CIS-FACTORIAL HepG2 Assay for human Paired Box 6 (PAX6) (AID 2282956); conditions: HepG2 CIS-FACTORIAL PAX6 reporter transcription, RNA readout; actives raise or lower the signal
Paired box protein Pax-6 (Homo sapiens), sequence (P26367 whole entry, looked up): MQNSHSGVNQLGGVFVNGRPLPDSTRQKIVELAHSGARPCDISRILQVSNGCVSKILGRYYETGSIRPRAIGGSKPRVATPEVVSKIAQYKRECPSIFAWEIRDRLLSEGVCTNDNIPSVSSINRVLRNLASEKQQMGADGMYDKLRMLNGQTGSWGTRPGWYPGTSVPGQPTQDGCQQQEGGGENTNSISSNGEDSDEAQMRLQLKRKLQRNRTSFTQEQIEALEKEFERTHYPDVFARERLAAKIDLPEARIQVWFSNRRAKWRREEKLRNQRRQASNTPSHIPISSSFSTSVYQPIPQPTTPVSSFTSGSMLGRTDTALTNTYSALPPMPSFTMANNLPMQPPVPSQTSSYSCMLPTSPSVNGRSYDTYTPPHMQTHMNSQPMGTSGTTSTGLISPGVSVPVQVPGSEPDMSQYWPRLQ
Procedure, shortened: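 After twenty-four hours of chemical exposure, transfected HepG2 cells are harvested for RNA. Cis-promoter reporter transcripts are amplified, fluorescently labelled and sized by capillary electrophoresis, with gain and loss of signal scored against DMSO.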

[2] = ATG_PXRE_CIS: Attagene CIS-FACTORIAL HepG2 Assay for human Pregnane X Receptor Element (PXRE) (AID 2282957); conditions: HepG2 Attagene CIS-FACTORIAL PXRE reporter, mRNA; actives raise or lower the signal
Procedure, shortened: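 HepG2 cells transiently transfected with cis-element-driven multiplexed reporter units; after 24 h chemical exposure, reporter mRNA measured by RT-PCR, 6-FAM labelling, HpaI digestion and capillary electrophoresis. Bidirectional fitting relative to DMSO.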

[3] = ATG_PPRE_CIS: Attagene CIS-FACTORIAL HepG2 Assay for human Peroxisome Proliferator-activated Response Element (PPRE) (AID 2282958); conditions: HepG2 PPRE cis-element reporter, Attagene transcription factor profiling; actives raise or lower the signal
Procedure, shortened: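 Multiplexed reporter transcription units under cis-regulatory promoters were transfected into HepG2 cells to capture endogenous factor activity. A 24 h incubation preceded RNA isolation and fluorescent RT-PCR fragment analysis.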

[4] = ATG_RORE_CIS: Attagene CIS-FACTORIAL HepG2 Assay for human RAR-related Orphan Receptor Element (RORE) (AID 2282959); conditions: HepG2 Attagene cis-factorial RORE reporter, mRNA; actives raise or lower the signal
Procedure, shortened: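 Fluorescence intensity of reporter-specific cDNA fragments, separated by capillary electrophoresis, gives the signal. Source: HepG2 liver cells transiently transfected with cis-element reporters and exposed 24 h; DMSO-normalized bidirectional fit.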

[5] = ATG_Sox_CIS: Attagene CIS-FACTORIAL HepG2 Assay for human SRY-box transcription factor (SOX) (AID 2282960); conditions: HepG2 Attagene cis-factorial SOX reporter, mRNA; actives raise or lower the signal
Procedure, shortened: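 After 24 h of chemical treatment, transfected HepG2 reporter cells are lysed for total RNA. Transcript levels come from RT-PCR with labelled primer extension and capillary electrophoresis, analysed bidirectionally versus DMSO.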

[6] = target: Transcription factor Sp1 (Homo sapiens) (UniProt P08047); assay: ATG_Sp1_CIS: Attagene CIS-FACTORIAL HepG2 Assay for human Specificity Protein 1 (Sp1) (AID 2282961); conditions: HepG2 Sp1 cis-reporter transcription, actives raise or lower the signal
Transcription factor Sp1 (Homo sapiens), sequence (P08047 whole entry, looked up): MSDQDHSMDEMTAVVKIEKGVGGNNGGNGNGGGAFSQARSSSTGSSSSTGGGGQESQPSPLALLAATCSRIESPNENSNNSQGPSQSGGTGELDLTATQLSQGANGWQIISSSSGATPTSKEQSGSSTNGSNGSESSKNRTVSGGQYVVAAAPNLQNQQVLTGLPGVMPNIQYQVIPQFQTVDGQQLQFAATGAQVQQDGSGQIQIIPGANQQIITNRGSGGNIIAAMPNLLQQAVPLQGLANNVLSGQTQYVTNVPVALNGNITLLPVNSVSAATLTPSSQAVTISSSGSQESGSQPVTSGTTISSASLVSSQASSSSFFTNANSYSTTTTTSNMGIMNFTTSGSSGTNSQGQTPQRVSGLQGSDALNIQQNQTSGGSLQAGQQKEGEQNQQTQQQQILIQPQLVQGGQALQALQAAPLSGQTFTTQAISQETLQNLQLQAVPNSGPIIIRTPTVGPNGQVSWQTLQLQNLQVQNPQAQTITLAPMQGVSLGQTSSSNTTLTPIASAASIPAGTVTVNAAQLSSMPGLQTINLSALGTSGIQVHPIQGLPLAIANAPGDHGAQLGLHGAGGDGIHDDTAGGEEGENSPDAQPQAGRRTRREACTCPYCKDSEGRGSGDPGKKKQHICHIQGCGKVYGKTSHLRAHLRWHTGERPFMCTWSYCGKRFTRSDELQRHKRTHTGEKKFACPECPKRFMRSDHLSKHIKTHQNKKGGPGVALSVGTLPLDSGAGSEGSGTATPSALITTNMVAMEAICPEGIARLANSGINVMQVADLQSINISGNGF
Procedure, shortened: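 Sp1-driven reporter mRNA, read as capillary electrophoresis fluorescence after RT-PCR, in transiently transfected HepG2 cells dosed for 24 h; signal change in either direction relative to DMSO.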

[7] = ATG_SREBP_CIS: Attagene CIS-FACTORIAL HepG2 Assay for human Sterol Regulatory Element Binding (SREBP) (AID 2282962); conditions: HepG2 Attagene cis-factorial SREBP reporter, mRNA; actives raise or lower the signal
Procedure, shortened: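 Twenty-four hours after chemical dosing of transfected HepG2 cultures, reporter RNA was converted to cDNA, amplified, end-labelled with 6-FAM and resolved by capillary electrophoresis. Responses were fitted relative to DMSO.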

[8] = target: Signal transducer and activator of transcription 3 (Homo sapiens) (UniProt P40763); assay: ATG_STAT3_CIS: Attagene CIS-FACTORIAL HepG2 Assay for human Signal Transducer and Activator of Transcription 3 (STAT3) (AID 2282963); conditions: HepG2, Attagene cis-factorial STAT3 reporter transcription; actives raise or lower the signal
Signal transducer and activator of transcription 3 (Homo sapiens), sequence (P40763 whole entry, looked up): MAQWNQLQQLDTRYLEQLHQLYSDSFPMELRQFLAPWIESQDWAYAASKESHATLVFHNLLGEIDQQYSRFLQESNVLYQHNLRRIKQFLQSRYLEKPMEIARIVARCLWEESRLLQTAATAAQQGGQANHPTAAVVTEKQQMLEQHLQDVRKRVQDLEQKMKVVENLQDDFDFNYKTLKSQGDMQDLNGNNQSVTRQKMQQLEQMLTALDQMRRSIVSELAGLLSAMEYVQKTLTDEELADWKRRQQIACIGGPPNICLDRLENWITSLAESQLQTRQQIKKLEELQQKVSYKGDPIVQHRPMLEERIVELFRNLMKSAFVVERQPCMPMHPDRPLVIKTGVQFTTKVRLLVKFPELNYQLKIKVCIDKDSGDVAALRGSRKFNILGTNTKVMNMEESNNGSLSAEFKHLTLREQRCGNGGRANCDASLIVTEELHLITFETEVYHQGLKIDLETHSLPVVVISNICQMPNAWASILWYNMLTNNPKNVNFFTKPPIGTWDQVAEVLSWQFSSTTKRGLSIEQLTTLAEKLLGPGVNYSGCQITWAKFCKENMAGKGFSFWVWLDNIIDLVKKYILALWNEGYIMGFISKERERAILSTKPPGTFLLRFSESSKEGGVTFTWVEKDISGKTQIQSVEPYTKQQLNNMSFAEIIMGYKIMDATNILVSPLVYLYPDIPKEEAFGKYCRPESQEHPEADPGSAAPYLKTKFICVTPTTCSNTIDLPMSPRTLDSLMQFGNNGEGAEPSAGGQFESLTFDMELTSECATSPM
Procedure, shortened: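 Endogenous STAT3-responsive cis-element activity was read in transiently transfected HepG2 cells after 24 h treatment. Reporter transcripts were quantified via RT-PCR and capillary electrophoresis, with DMSO as negative control and bidirectional curve fitting.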

[9] = ATG_TA_CIS: Attagene CIS-FACTORIAL HepG2 Assay for human TA Basal Promoter (AID 2282964); conditions: HepG2 Attagene CIS-factorial TA basal promoter reporter; actives raise or lower the signal
Procedure, shortened: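 Transfected HepG2, 24 h compound exposure; RNA → RT-PCR → FAM primer extension → HpaI cut → CE fluorescence. Gain/loss-of-signal fitted against DMSO negative control. Background-control readout.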

[10] = ATG_TCF_b_cat_CIS: Attagene CIS-FACTORIAL HepG2 Assay for human T-Cell-Factor with beta-catenin (TCF/b-cat) (AID 2282965); conditions: HepG2 TCF/beta-catenin cis-reporter transcription, actives raise or lower the signal
Procedure, shortened: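 Measured: reporter mRNA in HepG2 transiently transfected with cis-promoter reporter units, 24 h after chemical addition. Fitting was bidirectional, DMSO as negative control.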

Measured: AC50

CCOC(=O)COc1ccc2c(c1)CC(NCC(O)c1cccc(Cl)c1)CC2 (stereo not drawn)
active: [10] 33 µM
inactive: all other assays above

CC(C)CCCCCCCOC(=O)CCCCC(=O)OCCCCCCCC(C)C
active: [2] 100 µM
inactive: all other assays above

NC(=O)NO
not listed: [3]
inactive: all other assays above

O=C1CCCCCN1
inactive: all assays above

COc1ccc(/C=C/S(=O)(=O)NC(=O)c2ccc(C)cc2Cl)cc1
inactive: all assays above

CC1(C)C(=O)N(Br)C(=O)N1Br
not listed: [3]
inactive: all other assays above

CCNc1ccccc1
active: [2] 35.5 µM
inactive: all other assays above

O=C(O)c1cccc(Oc2ccccc2)c1
active: [3] 48.3 µM
inactive: all other assays above

CC(C)c1cccc(C(C)C)c1N1C(=O)c2ccc(O)cc2C1=O
inactive: [2] | [8] | [9]
active: [1] 76.9 µM | [3] 26.9 µM | [5] 122 µM | [6] 74.2 µM | [7] 100 µM | [10] 100 µM

CNS(=O)(=O)c1cc(C(=O)N2CCC(CCN3C4CCC3CC(n3c(C)nc5ccccc53)C4)(c3cccc(F)c3)CC2)c(Cl)cc1F (stereo not drawn)
active: [2] 1.08 µM | [3] 3.63 µM | [7] 3.32 µM | [10] 7.52 µM
inactive: all other assays above

O=C(O)c1cccc(N(Cc2cccnc2)c2ccc(OC(F)F)c(OC(F)F)c2)c1
active: [2] 26.2 µM | [3] 25.1 µM | [10] 100 µM
inactive: all other assays above

CCCCCCCCCCCCc1ccccc1
not listed: [6]
inactive: all other assays above

CC(C)CC(C)(O)C#CC(C)(O)CC(C)C (stereo not drawn)
active: [2] 12.7 µM
not listed: [3]
inactive: all other assays above

Cc1ccc(C)c(O)c1
not listed: [6]
inactive: all other assays above

CC(C)CCCCCCOC(=O)c1ccc(C(=O)OCCCCCCC(C)C)c(C(=O)OCCCCCCC(C)C)c1
not listed: [6]
inactive: all other assays above

CC(C)=CCCC(C)=CC=O
active: [2] 4.7 µM | [5] 167 µM | [10] 157 µM
not listed: [6]
inactive: all other assays above

Fc1ccccc1[C@@H](F)COC1CCC(Nc2ncnc3[nH]ncc23)CC1 (stereo partly drawn)
active: [2] 25.4 µM | [3] 4.79 µM | [4] 26.1 µM | [6] 168 µM | [7] 4.65 µM | [9] 4.57 µM
inactive: [1] | [5] | [8] | [10]

CC1=CC(=O)CC(C)(C)C1
active: [2] 50 µM
inactive: all other assays above

C=CC(=C)CCC=C(C)C
active: [2] 18.8 µM
not listed: [3]
inactive: all other assays above

O=c1[nH]c2ccc(S(=O)CCN3CCC(Cc4ccc(F)cc4)CC3)cc2o1 (stereo not drawn)
active: [1] 73 µM | [2] 26.3 µM | [5] 66.5 µM | [7] 31.2 µM
inactive: all other assays above

On1ccccc1=S
not listed: [6]
inactive: all other assays above

O=C(O)CCN(C1(C(=O)NO)CCCC1)S(=O)(=O)c1ccc(Oc2ccc(F)cc2)cc1
not listed: [4]
inactive: all other assays above

CC/C(=C\C(=N/O)C(N)=O)C(C)[N+](=O)[O-] (stereo not drawn)
active: [10] 100 µM
inactive: all other assays above

CC(C)CCO
not listed: [6]
inactive: all other assays above

CC(C)(O)c1coc(S(=O)(=O)NC(=O)Nc2c3c(cc4c2CCC4)CCC3)c1
active: [2] 26.9 µM
not listed: [3]
inactive: all other assays above

O=c1n(CC2CO2)c(=O)n(CC2CO2)c(=O)n1CC1CO1 (stereo not drawn)
active: [1] 59.6 µM | [2] 21.3 µM | [4] 65.3 µM | [5] 65.2 µM | [6] 17.1 µM
inactive: all other assays above

CCCCC(CC)COC(=O)CCCCCCCCC(=O)OCC(CC)CCCC (stereo not drawn)
not listed: [6]
inactive: all other assays above

CCCCCCc1ccc(O)cc1O
active: [1] 51.1 µM | [4] 42 µM | [10] 47.8 µM
not listed: [3]
inactive: all other assays above

Cn1c(=O)cc(Oc2ccc(F)cc2F)c2cnc(NCC(C)(C)O)nc21
active: [10] 56.9 µM
not listed: [6]
inactive: all other assays above

O=C1OC(=O)C2C3C=CC(C3)C12 (stereo not drawn)
not listed: [3]
inactive: all other assays above

Cc1c(-c2cccnc2)c2ccccc2n1CCCCC(=O)O
not listed: [3] | [6]
inactive: all other assays above

CCOC(=O)CC(CC(=O)OCC)(OC(C)=O)C(=O)OCC
active: [2] 27.3 µM
not listed: [3]
inactive: all other assays above

CCCCC(CC)COC(=O)c1ccc(C(=O)OCC(CC)CCCC)cc1 (stereo not drawn)
active: [2] 63 µM
not listed: [3]
inactive: all other assays above

Nc1ccc(Nc2ccccc2)cc1
not listed: [3]
inactive: all other assays above

C1=CCCC=CCCC=CCC1
not listed: [3] | [6]
inactive: all other assays above

CCn1nc(Cc2ccccc2)cc1C1CCN(C[C@H]2C[C@H](N(C)[C@@H](C(=O)O)C(C)C)C[C@@H]2c2cccc(F)c2)CC1
active: [7] 26.9 µM | [10] 100 µM
not listed: [3]
inactive: all other assays above

COc1ccc(-n2nc(C(F)F)cc2-c2ccc(S(C)=O)cc2)cc1 (stereo not drawn)
active: [2] 26.6 µM | [7] 126 µM
not listed: [3]
inactive: all other assays above

Cc1ccc(N)cc1O
not listed: [3]
inactive: all other assays above

CCCCCCCCCCCCCCCO
not listed: [3]
inactive: all other assays above

Nc1nc2ncc(CNc3ccc(C(=O)N[C@@H](CCC(=O)O)C(=O)O)cc3)nc2c(=O)[nH]1
not listed: [3]
inactive: all other assays above

Nc1cccc(N)c1
not listed: [3]
inactive: all other assays above

CC(=O)OC[C@H]1O[C@@](COC(C)=O)(O[C@H]2O[C@H](COC(C)=O)[C@@H](OC(C)=O)[C@H](OC(C)=O)[C@H]2OC(C)=O)[C@@H](OC(C)=O)[C@@H]1OC(C)=O
active: [2] 20.1 µM
not listed: [3] | [6]
inactive: all other assays above
